In PubChem BioAssay AID1159580 (chemical genetic matrix, 2015):
Several values for one entry are separate records, joined by “and”; a condition that tells them apart may be missing. Identical values can stand only once. In all, about 5,500 compounds went through this assay and about 2,000 (36%) were called active. About 18% were inconclusive and are not listed. Rule as the data show it: active = normalized growth mostly below about 0.91 (no sharp cut-off); inconclusive = no clear call, values can overlap the other calls; inactive = mostly above about 0.92. This is one part of the list.

Assay: chemical genetic growth profiling, strain panel (AID 1159580);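 also: tested at 20 µM; growth read once vehicle control cultures reached saturation at 30 °C; 1 = growth at the plate median or of vehicle wells; lower values mean less growth of the strain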
Conditions: S. cerevisiae deletion strains, growth OD

Measured: normalized growth

CC1=C(CC(=O)O)c2cc(F)ccc2/C1=C\c1ccc(S(C)=O)cc1 (stereo unspecified)
inactive: locus YAL013W, strain DEP1, active compounds read low 1 | locus YAL021C, strain ccr4, active compounds read low 1.02 | locus YAL026C, strain drs2, active compounds read low 1.02 | locus YAL030W, strain snc1, active compounds read low 1.01 | locus YAL040C, strain CLN3, active compounds read low 0.99 | locus YBL061C, strain skt5, active compounds read low 1.02 | locus YBR009C, strain hhf1, active compounds read low 1.01 | locus YBR021W, strain FUR4, active compounds read low 1.03 | locus YBR023C, strain chs3, active compounds read low 1.02 | locus YBR171W, strain sec66, active compounds read low 1.02 | locus YBR229C, strain ROT2, active compounds read low 1 | locus YBR231C, strain swc5, active compounds read low 1.03 | locus YBR279W, strain paf1, active compounds read low 1.01 | locus YCL011C, strain gbp2, active compounds read low 1.03 | locus YCL016C, strain dcc1, active compounds read low 1.01 | locus YCL029C, strain bik1, active compounds read low 1.02 | locus YCL061C, strain MRC1 (second series), active compounds read low 1.01 | locus YCL061C, strain MRC1, active compounds read low 1.02 | locus YCL069W, strain vba3, active compounds read low 1.02 | locus YCR088W, strain abp1, active compounds read low 1.02 | locus YDL005C, strain med2, active compounds read low 1.02 | locus YDL035C, strain GPR1, active compounds read low 1.01 | locus YDL040C, strain nat1, active compounds read low 1.01 | locus YDL074C, strain BRE1, active compounds read low 0.981 | locus YDL101C, strain DUN1, active compounds read low 1.01 | locus YDL134C, strain PPH21, active compounds read low 0.999 | locus YDL185W, strain tfp1, active compounds read low 1 | locus YDL192W, strain arf1, active compounds read low 1.02 | locus YDR001C, strain nth1, active compounds read low 1.02 | locus YDR069C, strain doa4, active compounds read low 1.01 | locus YDR101C, strain arx1, active compounds read low 1.06 | locus YDR137W, strain rgp1, active compounds read low 1.02 | locus YDR150W, strain NUM1, active compounds read low 0.996 | locus YDR159W, strain sac3, active compounds read low 1.02 | locus YDR162C, strain NBP2, active compounds read low 1.01 | locus YDR195W, strain ref2 1.04 | locus YDR297W, strain sur2, active compounds read low 1.02 | locus YDR318W, strain mcm21, active compounds read low 1.02 | locus YDR334W, strain swr1, active compounds read low 1.02 | locus YDR335W, strain msn5, active compounds read low 1.01 | locus YDR363W, strain ESC2, active compounds read low 0.995 | locus YDR388W, active compounds read low 1.03 | locus YDR392W, strain spt3, active compounds read low 0.996 | locus YDR502C, strain sam2, active compounds read low 1.02 | locus YEL003W, strain gim4, active compounds read low 1.02 | locus YEL037C, strain rad23, active compounds read low 1.02 | locus YEL061C, strain CIN8 (second series), active compounds read low 1.03 | locus YEL061C, strain CIN8, active compounds read low 1.01 | locus YER002W, strain NOP16, active compounds read low 0.993 | locus YER015W, strain faa2, active compounds read low 1.01 | locus YER016W, strain bim1, active compounds read low 1 | locus YER110C, active compounds read low 1.03 | locus YER111C, strain swi4, active compounds read low 1.03 | locus YER155C, strain BEM2 (second series), active compounds read low 1.03 | locus YER155C, strain BEM2, active compounds read low 1.01 | locus YER167W, strain BCK2, active compounds read low 1.01 | locus YFR010W, strain ubp6, active compounds read low 1.02 | locus YGL078C, strain dbp3, active compounds read low 1.02 | locus YGL086W, strain mad1, active compounds read low 1.01 | locus YGL167C, strain pmr1, active compounds read low 1.03 | locus YGL173C, strain kem1, active compounds read low 1.02 | locus YGL227W, strain vid30, active compounds read low 1.03 | locus YGL240W, strain doc1, active compounds read low 1.01 | locus YGL248W, strain PDE1, active compounds read low 0.999 | locus YGL253W, strain hxk2, active compounds read low 1.02 | locus YGR078C, strain PAC10, active compounds read low 1.01 and 0.998 | locus YGR135W, strain pre9, active compounds read low 1 | locus YGR229C, strain SMI1, active compounds read low 0.977 | locus YGR252W, strain gcn5, active compounds read low 0.982 | locus YHR013C, strain ard1, active compounds read low 1.03 | locus YHR027C, strain rpn1, active compounds read low 1.02 | locus YHR030C, strain SLT2, active compounds read low 1.01 and 0.982 | locus YHR079C, strain IRE1 (second series), active compounds read low 1.03 | locus YHR079C, strain IRE1, active compounds read low 0.988 | locus YHR094C, strain hxt1, active compounds read low 1.02 | locus YHR129C, strain ARP1, active compounds read low 0.996 | locus YHR142W, strain chs7, active compounds read low 1.02 | locus YHR200W, strain rpn10, active compounds read low 1.03 | locus YIL066C, strain RNR3, active compounds read low 1 | locus YIL073C, strain SPO22, active compounds read low 1.04 | locus YIL125W, strain kgd1, active compounds read low 1.02 | locus YIR030C, strain dcg1, active compounds read low 1.02 | locus YJL092W, strain hpr5, active compounds read low 1.02 | locus YJL095W, strain BCK1 (second series), active compounds read low 1.02 | locus YJL095W, strain BCK1, active compounds read low 0.992 and 0.97 | locus YJL115W, strain asf1, active compounds read low 1.03 | locus YJL129C, strain trk1, active compounds read low 1.03 | locus YJL134W, strain LCB3, active compounds read low 1.01 | locus YJL154C, strain vps35, active compounds read low 1.02 | locus YJL164C, strain tpk1, active compounds read low 1.01 | locus YJL166W, strain qcr8, active compounds read low 1.01 | locus YJL168C, strain set2, active compounds read low 1.02 | locus YJL187C, strain SWE1 (second series), active compounds read low 1.01 | locus YJL187C, strain SWE1, active compounds read low 1.02 | locus YJR043C, strain POL32, active compounds read low 1 | locus YJR066W, strain TOR1, active compounds read low 0.924
